# Measured values reported in PubChem BioAssay AID2810 (NMMLSC, 2010).
# Out of some 1,200 compounds screened, about 65 (5%) were called active.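 The calls were made as follows: active = at either tested dose, response and 90th-percentile vesicle-stain brightness of CD8 cells under set limits and under 9% cells vesicle-bound; inactive = the rest.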 The list comes from a sample in which actives are over-represented; it also holds similar structures and randomly drawn compounds.
# Test: modulators of CD8 T cell-vesicle binding, confirmation, cherry-picked primary hits, two concentrations (AID 2810);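 also: lower values mean blocking of vesicle binding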;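 as to percent response (vesicle binding): ratio of mean FL2 vesicle stain of CD8+ cells to that row's control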
# Conditions: 2C CD8+ T cell-vesicle binding, flow cytometry; for double positive events: CD8+/vesicle+ events
# [1] = at 15.4 µM, stronger effect = lower value
SMILES,double positive events (at 7.7 µM),double positive events [1],percent response (vesicle binding) [1],"percent response (vesicle binding) (response, at 7.7 µM)"
COc1ccc([C@H]2CC(=O)C=C(/C=C/c3ccccc3)C2)cc1,19.1%,3.3%,36.9% (active),286%
Cc1ccc2nc(-c3cccnc3)c(NC3CCCC3)n2c1,16.9%,33.3%,211% (inactive),276%
COc1ccc(NC(=O)CN2CCN(S(=O)(=O)c3ccc(Cl)cc3)CC2)cc1,31.1%,12%,124% (inactive),164%
COc1ccccc1NS(=O)(=O)c1ccc(C)c(NC(=O)c2ccc(S(=O)(=O)N3CCCCCC3)cc2)c1,11.9%,35.5%,332% (inactive),182%
COc1ccc(Cc2nc(-c3ccccn3)no2)cc1,34.9%,19.8%,702% (inactive),360%
COc1ccc(S(=O)(=O)N2CCCC2C(=O)Nc2ccc(C(C)=O)cc2)cc1 (stereo unspecified),6.8%,18.3%,384% (inactive),406%
COc1ccccc1NC(=O)Cn1cnc2sc(C)c(S(=O)(=O)N3CCCCC3)c2c1=O,11.3%,5.5%,109% (inactive),197%
Cc1ccc(CSc2ccc(S(=O)(=O)N3CCCC3)cn2)cc1,8.3%,18%,92.4% (inactive),237%
CC1CC(C)(C)NC(=S)N1CC(=O)NCc1ccccc1Cl (stereo unspecified),8.8%,18.9%,506% (inactive),79.3%
CCOC(=O)C1CCN(C(=O)c2cccc(S(=O)(=O)NCc3ccccc3)c2)CC1,16.4%,18.8%,420% (inactive),128%
Cc1ccccc1CS(=O)(=O)CCC(=O)N1CCN(c2ccc(N3CCOCC3)nn2)CC1,9%,3.1%,18.4% (active),160%
O=C(NCC1CCCCC1)c1ccc(Cl)c(S(=O)(=O)N2CCOCC2)c1,9.2%,22.8%,342% (inactive),135%
CC(C)[C@H]1C(=O)Nc2ccccc2N1C(=O)N[C@@H](Cc1ccccc1)C(=O)N[C@@H](Cc1ccccc1)C(=O)O,36.3%,8.9%,55.5% (active),394%
COc1ccc([N+](=O)[O-])cc1NC(=O)C(C)Sc1nc(-c2ccccc2)cs1 (stereo unspecified),11.7%,22.6%,114% (inactive),121%
CCOc1ccc(CCNC(=O)CCc2nnc3ccc(N4CCCC4)nn23)cc1OCC,6.3%,20%,239% (inactive),150%
O=C1CCCc2sccc2N1,17.6%,1.1%,33.4% (active),308%
COCC(C)NC(=O)CSc1nc2cc(S(=O)(=O)N3CCCCC3)ccc2o1 (stereo unspecified),13.5%,13.6%,131% (inactive),364%
CCn1cc(CNC(=O)c2ccc(Cl)c([N+](=O)[O-])c2)c(C)n1,18.4%,8.4%,244% (inactive),301%
NC(=O)C1CCN(c2nc(-c3cc4ccccc4o3)cs2)CC1,28.4%,8%,128% (inactive),459%
CCOC(=O)C(c1ccccc1)N1CCN(c2ccc(OC)cc2)CC1 (stereo unspecified),13.2%,29.9%,388% (inactive),255%

SMILES,double positive events (at 7.7 µM),double positive events [1],percent response (vesicle binding) [1],"percent response (vesicle binding) (response, at 7.7 µM)"
CCOC(=O)c1c(O)c2cc(Cl)ccc2n(CC)c1=O,10.9%,12%,102% (inactive),127%
CN(CCCC(=O)N1CCN(c2ncccn2)CC1)S(=O)(=O)c1ccc(F)cc1,7%,13.1%,151% (inactive),122%
COc1ccc(S(=O)(=O)N(C)C[C@H]2Oc3ccc(NC(=O)C4CC4)cc3C(=O)N([C@H](C)CO)C[C@@H]2C)cc1,5.6%,16.6%,189% (inactive),102%
C[N+]1(C)CC2([N+](=O)[O-])CC=C(Oc3ccccc3)C([N+](=O)[O-])(C2)C1 (stereo unspecified),28.9%,3.4%,49.5% (active),485%
Cc1ccc(C(C)n2cc(C(=O)NCCN3CCN(C)CC3)nn2)cc1 (stereo unspecified),11.2%,1.8%,36.8% (active),155%
Cc1ccc(C(=O)NCc2ccco2)o1,10.5%,20.1%,586% (inactive),368%
O=c1[nH]c(CN(CCc2ccccc2)S(=O)(=O)c2ccc(Cl)cc2)nc2ccccc12,9.5%,16.7%,208% (inactive),239%
C/C(=N\NC(=O)c1ccc(Br)o1)c1cc2c(cc1NC(=O)CCC(=O)O)OCO2,36.2%,13.6%,208% (inactive),305%
CC(=O)Nc1ccccc1OC(C)C(=O)NC(C)c1ccc(F)cc1 (stereo unspecified),9.2%,9%,114% (inactive),420%
O=C(Nc1ccccc1)N1CCc2c([nH]c3ccccc23)C1C(F)(F)F (stereo unspecified),14%,38.4%,145% (inactive),187%
O=C(NNC(=S)NC(=O)c1ccco1)c1ccc(F)cc1,7.1%,18.1%,196% (inactive),291%
Cc1ccc(N(CC(O)CN2CCCC2)S(=O)(=O)c2ccc(C)cc2)cc1 (stereo unspecified),24.2%,34.6%,136% (inactive),325%
COc1ccc(N(CC(=O)NCCC2=CCCCC2)S(=O)(=O)c2ccc(C)cc2)cc1OC,8.6%,22.9%,140% (inactive),96.7%
CCOC(=O)C1(CC2CCCCO2)CCN(S(=O)(=O)c2ccc(C)s2)CC1 (stereo unspecified),17.8%,18.7%,122% (inactive),196%
c1ccc2c(c1)COC(CN1CCCCC1)OC2,12.3%,10.2%,418% (inactive),439%
COc1cccc(C(=O)O[C@@H]2[C@H](Cc3ccccc3)NS(=O)(=O)[C@H]3C[C@@H]4C=C[C@]23O4)c1,30%,18.9%,180% (inactive),197%
Cc1cc(C)cc(NC(=O)C(=O)NCCCN2CCCC2=O)c1,10%,9.4%,138% (inactive),150%
COC(=O)c1ccc(OC(=O)CS(=O)c2ccccc2[N+](=O)[O-])cc1 (stereo unspecified),15%,3.4%,143% (inactive),395%
Cc1cc(C)cc(NC(=O)CC23CC4CC(C2)CC(n2nnc(C)n2)(C4)C3)c1,6.1%,35.3%,236% (inactive),200%
